DT40 TDP1 no CPT = qHTS for Inhibitors of human tyrosyl-DNA phosphodiesterase 1 (TDP1): qHTS in cells in absence of CPT. Potency, µM (doses to about 46.2 µM), for the others: at the highest dose activity change, negative = growth inhibition, usual class: inhibitors. hit rate 15% among 420,000. DT40 Tdp1-/- hTDP1 cells, no CPT, ATP luminescence, 48 h; further: potency means the concentration at half of the fitted maximal effect; nearly all actives have a fitted effect of over 55% in size
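Compound effects on proliferation are scored in DT40 Tdp1-/-;hTDP1 cells in the absence of CPT. ATP levels (CellTiter-Glo luminescence) are recorded after a ≥48 hr, 37 °C incubation.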
DT40 TDP1 CPT = growth inhibition of DT40 Tdp1-/-;hTDP1 cells with camptothecin (screen for TDP1 inhibitors) | chicken DT40 Tdp1-/-;hTDP1 cells + 20 nM CPT, ATP luminescence, 48 h | Potency, µM (series often up to 46.2 µM), for inactives: at the top dose activity change, negative = growth inhibition, most hits filed as inhibitors | hit rate 12% among 420,000 | AID 686979; further: potency means the concentration at half of the fitted maximal effect; nearly all actives have a fitted effect of over 55% in size
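Cell growth measured by CellTiter-Glo luminescence after a minimum 48 h, 37 C compound exposure with 20 nM CPT in Tdp1-knockout DT40 cells stably expressing hTDP1, seeded 400/well; qHTS titration format.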
ELG1 DNA repair = inhibitors of ELG1-dependent DNA repair in HEK293T cells | hit rate 2.3% among 330,000 | HEK293T ELG1-luciferase reporter, luminescence, 16 h; DNA damage induced by 5-fluorouridine | Potency, µM (top dose mostly 46.1 µM), inactives show at the highest dose activity change, negative = inhibition, hits mostly inhibitors; further: potency means the concentration at half of the fitted maximal effect; nearly all actives have a fitted effect of over 55% in size
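Cells (2,000 per well) received 5-fluorouridine plus test compound or DMSO and were incubated 16 hr at 37 °C, 5% CO2. Luciferase activity was read by luminescence 30 min after ONE-Glo addition; signal suppression marked inhibition of damage-induced ELG1 function.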
TDP1 inh = TDP1 (human) enzyme inhibition; AID 485290; recombinant TDP1, AlphaScreen DNA substrate cleavage; Potency, µM (series often up to 130 µM), for inactives: at the top dose activity change, negative = inhibition, hits mostly inhibitors; hit rate 0.28% among 350,000; further: potency means the concentration at half of the fitted maximal effect; nearly all actives have a fitted effect of over 40% in size
Target sequence (Q9NUW8 whole entry, looked up): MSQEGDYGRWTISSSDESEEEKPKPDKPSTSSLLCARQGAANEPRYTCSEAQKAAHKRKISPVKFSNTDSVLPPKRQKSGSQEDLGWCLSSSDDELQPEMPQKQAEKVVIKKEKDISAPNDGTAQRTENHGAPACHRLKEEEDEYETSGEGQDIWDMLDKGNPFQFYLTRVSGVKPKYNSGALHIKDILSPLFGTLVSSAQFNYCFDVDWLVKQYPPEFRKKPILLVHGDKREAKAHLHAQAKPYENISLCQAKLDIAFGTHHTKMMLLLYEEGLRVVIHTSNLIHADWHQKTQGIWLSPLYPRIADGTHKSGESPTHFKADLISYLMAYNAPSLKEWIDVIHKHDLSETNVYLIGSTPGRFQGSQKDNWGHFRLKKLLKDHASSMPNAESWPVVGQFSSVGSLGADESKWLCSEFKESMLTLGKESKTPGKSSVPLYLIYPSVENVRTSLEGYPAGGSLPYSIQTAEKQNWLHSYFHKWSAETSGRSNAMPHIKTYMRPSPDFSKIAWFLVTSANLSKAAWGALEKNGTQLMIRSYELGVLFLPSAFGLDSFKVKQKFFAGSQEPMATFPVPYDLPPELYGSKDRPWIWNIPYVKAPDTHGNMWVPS
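Recombinant human Tdp1 (E. coli-expressed, 1 nM final) preincubated with compounds 15 min at room temperature, then 5'-biotin/3'-phosphotyrosine-FITC DNA substrate (15 nM final) added for 5 min. AlphaScreen beads (10 ug/ml final) added 10 min; cleavage lowers signal.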
IL1B secr inh = blocks inflammasome-driven IL-1 beta release; THP-1 LPS/ATP IL-1B secretion, AlphaLISA, 16 h; stronger effect = lower value; activity change, % at 57.5 µM; hit rate 4.7% among 360,000; AID 743279; in the data active means activity change below about -50%; inconclusive means mostly about -30% to -49%
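Secreted IL-1B measured by AlphaLISA bead assay after 16 h compound exposure of THP-1 cells; compounds (final up to 57.5 uM) added 1 h before LPS (250 ng/mL) and ATP (1.25 mM) stimulation; lower signal means less secretion.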
Giardia kill = kills Giardia lamblia | Giardia lamblia trophozoite viability | activity change, % at 7.66 µM, hits read low | hit rate 0.15% among 340,000 | AID 540267; in the data active means activity change below about -80%; inconclusive means between about -30% and that limit;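 further: parasites exposed to compound for two days anaerobically before the ATP read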
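Trophozoites 100 cells/well + cpd; 48 hrs, 37 deg C, anaerobic. ATPLite 1-Step added, 15-30 min RT, luminescence read (ATP-based viability).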
Numbers without * were called inactive; ? = inconclusive; · = not tested or not shown; [ ] = remark or other dose. The list is not random: actives were taken first. Their share in the collection is about 19%. Unless noted, the call rests on the fitted dose curve; in most records, active means well fitted curve in the direction sought with a large enough effect; inconclusive means small, poorly fitted or top-dose-only effect, or another doubt; inactive means no such curve, though single readings can be large; an effect the other way counts as inactive or inconclusive. On the % scale 0 is the no-effect control and ±100 the full control effect.

SMILES | DT40 TDP1 no CPT | DT40 TDP1 CPT | ELG1 DNA repair | TDP1 inh | IL1B secr inh | Giardia kill
C[C@H]1C[C@@H](C)C(=O)[C@@H]([C@H](O)CC2CC(=O)NC(=O)C2)C1 | 0.18µM* | 0.18µM* | 0.52µM* | 4% | -90* | ?
Cc1cc(N(CCCl)CCCl)ccc1C=Cc1ccncn1 | 4.6µM* | 2.6µM* | · | · | -15 | -17
COCC#CCN1CCCCC1c1cccnc1 (stereo not given) | -6%[9.04 µM] | 15%[9.04 µM] | · | 0% | · | ·
O=[N+]([O-])c1ccc(NCc2ccccc2)c2nonc12 | -13% | -28% | -1% | -3% | 34 | -7
O=C1NC(=O)C(CCc2ccncc2)(Cc2ccc3c(c2)OCO3)C(=O)N1CCc1ccccc1 (stereo not given) | 21µM* | ? | ? | 8% | -15 | 12
CC(Cc1cccc(C(F)(F)F)c1)NCCCc1ccccc1 (stereo not given) | ? | ? | · | 1% | · | ·
COc1ccc(CNCCc2c(C)[nH]c3ccc(OC(F)(F)F)cc23)c(OC)c1 | 1.8µM* | 4.6µM* | 1µM* | · | -95* | -3
COc1ccccc1-n1c(-c2ccccc2Br)nc2ccccc2c1=O | 18µM* | 23µM* | -15% | · | 1 | 2
O=C(c1cccc(Cl)c1)C1CCCN(Cc2cccc3cnccc23)C1 (stereo not given) | 21µM* | ? | ? | · | -16 | -12
CC1=C2C3OC(=O)[C@H](C)[C@H]3CC[C@@]2(C)C=CC1=O (stereo not given in full) | -16% | 1% | · | 8% | · | ·
COc1cc(C[C@H](C)N)c(OC)cc1C | -19%[92.5 µM] | -15%[92.5 µM] | · | · | · | ·
COc1ccc(-n2c(O)c(/C=C3\C=Nc4ccc(Br)cc43)c(=O)[nH]c2=O)c(OC)c1 | ? | ? | ? | · | -96* | 3
CCc1cc2c(nc1CC)CCN(CC/C(C)=N/OC)C2 | · | · | · | 6%[21 µM] | · | ·
CN1CCCC1c1cccnc1 (stereo not given) | -1% | 1% | · | 0% | 2 | ?
Cc1ccc(OC(=O)N(C)C[C@@H]2OCc3cnnn3CCCC(=O)N([C@@H](C)CO)C[C@@H]2C)cc1 | ? | -28% | · | · | -8 | ·
N#CC1(N2CCCCC2)CCCCC1 | 0% | -4% | · | · | · | ·
Cc1cc(OC(=O)CCNC(=O)OC(C)(C)C)c2c3c(c(=O)oc2c1)CCC3 | 21µM* | ? | ? | -2% | -10 | 14
c1ccc2sc(C3(N4CCCCC4)CCCCC3)cc2c1 | 18µM* | 27µM* | · | 10%[56.1 µM] | · | ·
CC(=NCc1ccco1)c1c(O)n(C)c(=O)n(C)c1=O | -13% | -22% | 0% | 0% | -11 | 1
Cc1ccc(NC(=O)Cn2cc(C(=O)c3ccccc3)c3ccccc32)cc1 | ? | -92% | · | 1% | · | ·
C[C@H]1CCC/C=C/[C@@H]2C[C@H](O)C[C@H]2[C@@H](O)/C=C/C(=O)O1 | 0.58µM* | 0.18µM* | · | · | -54* | -2
N#CCBr | · | · | · | 8% | · | ·
CC(C)(C)CC(C)(C)c1ccc(O)cc1 | 22µM* | 14µM* | · | · | · | ·
CCN1C[C@]2(C)CCC(OC)[C@@]34C5C[C@@H]6CC[C@@](O)(C5C(=O)O6)[C@@H](C(O)C23)[C@@H]14 (stereo not given in full) | · | · | · | 6% | · | ·
CC(=O)N1N=C(c2c(O)n(C)c(=O)n(C)c2=O)CC1c1ccccc1 (stereo not given) | 15µM* | ? | ? | 3% | 77 | -10
SMILES | DT40 TDP1 no CPT | DT40 TDP1 CPT | ELG1 DNA repair | TDP1 inh | IL1B secr inh | Giardia kill
COc1ccc(CN2CCCC(C(=O)c3ccc(Cl)cc3)C2)c(OC)c1 (stereo not given) | 18µM* | ? | -2% | · | -68* | -1
C=CCc1c(C)[nH]c(=S)c(C#N)c1C | ? | ? | -4% | 3% | 0 | -9
Cc1ccc(-n2c(/C=C/c3cc(Br)cs3)nc3ccccc3c2=O)cc1C | ? | ? | · | 3% | · | ·
COC[C@H]1OC(=O)c2coc3c2[C@@]1(C)C1=C(C3=O)C2CCC(=O)[C@@]2(C)C[C@H]1OC(C)=O (stereo not given in full) | 0.63µM* | 1µM* | · | 12%[56.1 µM] | · | ·
CCc1c(C)c2ccc(OCC(N)=O)cc2oc1=O | 1% | -9% | ? | 7% | -13 | -13
CCC12C=CCN3CCC4(c5ccc(OC)cc5N(C)C4[C@@](O)(C(=O)OC)C1OC(C)=O)C32 (stereo not given in full) | -10% | -5% | · | 9%[56.1 µM] | · | ·
CCOC(=O)c1c(C)n(Cc2ccc(F)cc2)c2ccc(O)cc12 | ? | ? | 1% | 6% | 3 | 9
COC1=CC(=O)O[C@@H](/C=C\c2ccccc2)C1 | · | · | · | 10%[21 µM] | · | ·
CCC(C)C1O[C@]2(C=CC1C)CC1CC(C/C=C(\C)[C@H](OC3CC(OC)C(O[C@H]4CC(OC)[C@@H](O)C(C)O4)C(C)O3)[C@@H](C)/C=C/C=C3\COC4C(O)C(C)=C[C@H](C(=O)O1)[C@@]34O)O2 (stereo not given in full) | · | · | · | 8% | · | ·

Screening data: PubChem BioAssay, National Center for Advancing Translational Sciences (NCATS)
